The values below come from PubChem BioAssay AID372 (MTDP, 2006).

About 770 (0.77%) of roughly 100,000 compounds were called active. Many of the other results were omitted from the sample, so actives are more common in it than they were. Values without a mark were called inactive. Rule as the data show it: active = inhibition above about 50%; inactive = the rest.

The target of this experiment is Gag-Pol polyprotein (Human immunodeficiency virus type 1 group M subtype B (isolate HXB2)) (UniProt P04585). In words: RNase H inhibition, HIV 1 Gag Pol polyprotein, FRET biochemical assay, screening (AID 372). The following applies: HIV-1 RT RNase H, FRET RNA/DNA substrate fluorescence; at 10 µM; hits give high values.
Turning to `CN=C(Nc1ccc2c(c1)OCO2)SC1CC(=O)N(c2ccc(Cl)cc2)C1=O` (stereo not given), the inhibition is 12%.

As to `Cc1cc(=O)[nH]c(SCC(=O)c2ccc(O)c(O)c2)n1`, the inhibition is 50% (active). For the compound `C=CCN(CC=C)CCCCOc1cccc(C)c1`, the inhibition was 5%. Then `O=C1NC(=O)N(c2ccccc2)C(=O)/C1=C/c1cccn1-c1ccc(Br)cc1`, with 29%. Turning to `Cc1cc(C)cc(N2C(=O)NC(=O)/C(=C\c3c(C)n(C)c4ccccc34)C2=O)c1`, the inhibition was 12%.

For `COC(=O)CSc1nc(N)c(C#N)c(-c2ccc(OC)cc2)c1C#N`, the inhibition is 4%.

Turning to `Cc1ccc(-n2nc3ccc(NC(=O)c4cccc([N+](=O)[O-])c4)cc3n2)cc1Cl`, the inhibition was 43%. The result for `CCOC(=O)c1ccc(NC(=O)Cc2ccc(Br)cc2)cc1` reads 3%; that for `COC(=O)c1ccc(-c2ccc(/C=C3\SC(=O)N(c4ccccc4)C3=O)o2)cc1`, 57% (active); that for `CC(C)Cc1ccc(-c2csc(/C(C#N)=C/Nc3ccccc3)n2)cc1`, 0%. For `CCOc1ccc(N(CC(=O)Nc2cccc(C)c2)S(C)(=O)=O)cc1`, the inhibition was 17%.

Consider `Cc1cc(OC(C)C)c2c(-c3ccccc3)cc(=O)oc2c1`, for which the inhibition was 50% (active).

As to `O=C(N/N=C/c1ccc(Cl)cc1Cl)c1cc(O)cc(O)c1`, the inhibition was 6%. Consider `COc1ccc(C(=O)Nc2sc3c(c2C(N)=O)CCCCCC3)cc1OC`, for which the inhibition is 0%. Then `O=C(CSc1nc2ccccc2s1)NNC(=O)NC1CCCCC1`, with 0%; and `COc1ccc2oc(=O)c(C(=O)Nc3cccc([N+](=O)[O-])c3)cc2c1`, with 55% (active); and `Cc1cc(OCC(=O)OC(C)C)c2c(-c3ccccc3)cc(=O)oc2c1`, with 20%. Consider `COc1cc(NC(=O)c2ccc(Cl)c([N+](=O)[O-])c2)ccc1NC(=O)c1ccco1`, for which the inhibition is 5%.

Regarding `O=C(N/N=C/c1sc2ccccc2c1Cl)c1ccncc1`, the inhibition was 16%.

`Cc1nc2ccccn2c1C(=O)N/N=C\c1ccccc1[N+](=O)[O-]`: the inhibition is 9%.

For `COc1cc(C=O)ccc1OCCOc1ccc(Cl)cc1`, the inhibition is 7%.

Take `CCOc1ccc2ccccc2c1/C=N/NC(=O)CN1CCOCC1`: the inhibition is 9%.

Take `COc1cccc(COc2cc3oc(=O)c4c(c3cc2Cl)CCCC4)c1`: the inhibition was 12%. On to `Cc1cc(/C=N/NC(N)=S)c(C)n1-c1cccc(Cl)c1`, for which the inhibition is 54% (active). For `CCOc1cc(/C=C2\SC(=S)N(c3ccc(F)cc3)C2=O)ccc1O`, the inhibition is 18%. The result for `S=C(NCCc1ccccn1)Nc1ccc(Cl)c(Cl)c1` reads 59% (active); that for `NC1=NC(=O)/C(=C/c2ccc(OS(=O)(=O)c3cccc([N+](=O)[O-])c3)cc2)S1`, 25%. Regarding `CCc1ccc(OCCCN2CCOCC2)cc1`, the inhibition is 3%. For the compound `O=C(NNC(=O)c1cccc(C#Cc2ccccc2)c1)c1ccc(Br)cc1`, the inhibition is 46%. For the compound `COC(=O)c1c(N)sc2c1CCc1ccccc1-2`, the inhibition was 9%. Then `Cn1c(-c2ccccn2)nc2ccccc21`, with 2%; and `CCOc1cc(/C=C2\SC(=S)NC2=O)ccc1OCCOc1ccccc1Cl`, with 43%; and `CCOC(=O)C1=C(C)N=c2s/c(=C\c3ccc(-c4cc(C)c(C)c([N+](=O)[O-])c4)o3)c(=O)n2C1c1ccccc1` (stereo not given), with 46%. On to `O=C(N1CCN(c2c(F)c(F)c(C(F)(F)F)c(F)c2F)CC1)C12CC3CC(CC(C3)C1)C2`, for which the inhibition is 7%. For the compound `Cc1cccc(N2C(=O)/C(=C/C=C/c3ccco3)C(=O)NC2=S)c1`, the inhibition is 11%. Regarding `C=CCc1ccc(OCCOc2cccc(/C=C3\SC(=S)N(CC)C3=O)c2)c(OC)c1`, the inhibition is 26%. In the case of `Cc1cc(C)nc(SCC(=O)N/N=C/c2c(Cl)cccc2Cl)n1`, the inhibition was 20%.

Regarding `CCOc1ccc(C(=O)Nc2cccc(-c3nc4cc(C)c(C)cc4o3)c2)cc1[N+](=O)[O-]`, the inhibition is 11%.

In the case of `CCOc1cc(/C=N/NC(=O)C(=O)NCc2ccc(Cl)cc2)ccc1O`, the inhibition is 1%. For the compound `COc1ccc(/C=N/c2sc(C)c(C)c2C#N)cc1`, the inhibition was 12%. As for `Cc1ccccc1/C=N/NC(=O)Nc1ccccc1`, the inhibition is 16%.

On to `Cc1c(Cl)cccc1-c1ccc(C(=O)Nc2cccc(-c3nc4ccccc4o3)c2)o1`, for which the inhibition is 10%. On to `CNC(=S)N/N=C/c1cccc(OCc2ccccc2F)c1`, for which the inhibition was 52% (active).

In the case of `O=C1NC(=Nc2cccc(Cl)c2Cl)S/C1=C\c1ccc(F)cc1`, the inhibition is 22%. Turning to `O=C(Nc1ccccc1I)c1ccc(C(=O)Nc2ccccc2I)cc1`, the inhibition was 0%. The result for `Cc1cc(OCC(=O)O)c2c(C)c(Cc3ccccc3)c(=O)oc2c1` reads 4%; that for `CCOC(=O)C1=C(C)NC(C)=C(C(=O)OC)C1c1ccc([N+](=O)[O-])cc1` (stereo not given), 16%; that for `O=[N+]([O-])c1ccccc1S(=O)(=O)Nc1ccc(S(=O)(=O)N2CCCCC2)cc1`, 0%. Consider `S=C(NCCc1c[nH]c2ccccc12)Nc1ccc(Cl)c(Cl)c1`, for which the inhibition is 49%. Consider `CCOc1ccccc1N=C1C(=O)Nc2ccc([N+](=O)[O-])cc21`, for which the inhibition was 2%.

Turning to `COc1ccc2oc(=O)c(-c3nnc(Nc4cccc(C)c4)s3)cc2c1`, the inhibition is 50% (active). As to `Cc1ccc(S(=O)(=O)c2nc(N)sc2Cl)cc1`, the inhibition is 30%.

With `CSc1nnc2c(n1)[nH]c1c(C)cccc12`, the inhibition is 10%. `Cc1ccc(OCCCCNC(C)(C)C)c(C)c1`: the inhibition was 2%. Take `COc1ccc(OC)c(C=Nc2ccc(I)cc2)c1`: the inhibition is 9%. For `CCN1C(=O)/C(=C2\SC(=O)N(Cc3ccccc3)C2=O)c2ccccc21`, the inhibition was 59% (active). `CC1=NN(c2ccc(S(N)(=O)=O)cc2)C(=O)/C1=C\c1cccc([N+](=O)[O-])c1`: the inhibition was 12%.

On to `Oc1ccc(-c2cc(-c3ccc(O)cc3)nc(-c3ccccc3)n2)cc1`, for which the inhibition is 31%. Consider `C=CCn1c(-c2nonc2NC(C)=O)nc2ccccc21`, for which the inhibition was 42%. `NNC(=O)CN1C(c2ccccc2)=Nc2ccc(Br)cc2C1c1ccccc1` (stereo not given): the inhibition is 15%. Take `CC1=NN(c2ccccc2)C(=O)C1C(c1ccc([N+](=O)[O-])cc1)C1C(=O)N(c2ccccc2)N=C1C` (stereo not given): the inhibition is 4%. The result for `Cc1nnc(N/N=C/c2ccc(C(=O)O)cc2)[nH]c1=O` reads 10%. `CC(=O)Nc1nc(-c2ccc(Cl)cc2)nc(C)c1C(C)=O`: the inhibition is 3%. Regarding `COc1ccc2c(c1)c(=O)oc1cc(OCc3ccc(C(=O)O)cc3)ccc12`, the inhibition was 19%. Take `O=c1c(-c2ccccc2Cl)coc2cc(O)ccc12`: the inhibition is 19%. Consider `Cc1ccc(N(CC(=O)O)S(C)(=O)=O)cc1C`, for which the inhibition was 0%.

As to `COc1ccc(OCCCOc2ccccc2Br)cc1`, the inhibition is 12%. The result for `CCN(CC)c1ccc(N=Cc2c[nH]c3ccccc23)cc1` reads 4%. The result for `CC(=O)Nc1ccc(NC(=O)c2cc(Cl)ccc2Cl)cc1` reads 6%. Turning to `O=[N+]([O-])c1ccc(-c2ccco2)c(Cl)c1`, the inhibition is 14%. For the compound `CC(c1ccccc1)C1CC(=O)N(c2ccc(I)cc2)C1=O` (stereo not given), the inhibition was 54% (active). For the compound `COc1cccc(OCCCN2CCCC2)c1`, the inhibition is 13%. Then `C=CCc1cccc2cc(C(=O)Nc3ccc(NC(C)=O)cc3)c(=O)oc12`, with 10%; and `Oc1c(Br)cc(Br)cc1/C=N/Nc1nnc2c(n1)[nH]c1ccccc12`, with 2%. Regarding `COc1cc(/C=C2\SC(=S)N(c3cccc(Cl)c3)C2=O)ccc1O`, the inhibition was 38%.

Consider `COc1cccc(OCCOc2ccccc2/C=C2/SC(=S)NC2=O)c1`, for which the inhibition was 22%. Turning to `Cc1ccc(/C(O)=C2/C(=O)C(=O)N(c3ccccc3)C2c2ccc([N+](=O)[O-])cc2)cc1` (stereo not given), the inhibition is 0%. For the compound `N/C(=N/OC(=O)c1cccc([N+](=O)[O-])c1)c1nonc1N`, the inhibition was 14%. Consider `CCOc1ccc(/C=C(/C#N)c2nc3ccccc3[nH]2)cc1OC`, for which the inhibition was 0%. Regarding `c1ccc(-c2onc3ccc(Oc4ccc5noc(-c6ccccc6)c5c4)cc23)cc1`, the inhibition was 19%.

Take `Cc1cc(C)cc(NCc2ccc3c(c2)OCO3)c1`: the inhibition was 9%.

On to `CC(=O)Oc1ccc2c(=O)c(-c3nc4ccccc4[nH]3)c(C)oc2c1`, for which the inhibition is 3%.

Turning to `Cc1c(C(=O)O)cccc1-n1c(=O)c2cc3c(=O)n(-c4cccc(C(=O)O)c4C)c(=O)c3cc2c1=O`, the inhibition is 10%. `NC(=O)c1cnn2c1NC(c1ccco1)CC2C(F)(F)F` (stereo not given): the inhibition is 0%.

Turning to `Cc1sc2nc(SCC(=O)c3ccc(O)c(O)c3)[nH]c(=O)c2c1C`, the inhibition is 75% (active). Regarding `N#C/C(=C/Nc1cccc(Cl)c1Cl)c1nc(-c2ccc3c(c2)OCO3)cs1`, the inhibition is 58% (active). In the case of `O=C(NC(=S)Nc1ccc(-c2nc3ccccc3s2)c(O)c1)c1cccs1`, the inhibition was 56% (active). Then `O=C(O)C1CN(S(=O)(=O)c2ccccc2)CCN1S(=O)(=O)c1ccccc1` (stereo not given), with 8%. As to `N/C(=C\C(=O)c1ccccc1O)C(F)(F)F`, the inhibition is 8%. As to `Cc1ccc2oc(-c3ccc(NC(=O)c4cccnc4)cc3O)nc2c1`, the inhibition is 21%. Turning to `COc1cc(/C=C2\C(=O)N(c3ccc(S(N)(=O)=O)cc3)N=C2C)ccc1OCc1ccccc1`, the inhibition is 53% (active). Turning to `CCOc1ccc(C(=O)NC(=S)Nc2ccc(Cl)cc2)cc1Cl`, the inhibition is 7%.

On to `COc1ccccc1NC(=O)c1ccc(CN(c2ccccc2)S(C)(=O)=O)cc1`, for which the inhibition is 0%. Regarding `O=C(NCc1cccnc1)c1cnn2c(C(F)(F)F)cc(-c3ccc4c(c3)OCO4)nc12`, the inhibition is 11%.

As for `COc1ccc2oc(=O)c(-c3csc(Nc4ccccc4)n3)cc2c1`, the inhibition was 17%. Consider `O=C(COc1ccc2ccccc2c1)N/N=C/c1ccccc1`, for which the inhibition is 4%. The result for `CCCCOc1ccc(C(=O)Nc2ccc3c(c2)C(=O)c2ccccc2C3=O)cc1` reads 40%.

Take `Cc1nc(SCC(=O)c2ccc(O)c(O)c2)c(C#N)c(CC(C)C)c1C(N)=O`: the inhibition is 51% (active). As for `Cc1ccc2nc(-c3ccc(NC(=O)/C=C\c4ccccc4)cc3)oc2c1`, the inhibition was 40%. As for `COc1cc(-c2csc(/C(C#N)=C/Nc3cccc(F)c3)n2)ccc1O`, the inhibition was 57% (active).

Usually inhibition stands for the share of the control response that was lost under treatment.
